ELG1 genotoxic = inducers of genotoxicity in HEK293T ELG1-luciferase cells | HEK293T ELG1-luciferase reporter, luminescence, 16 h | 330,000 tested, 1.3% active | Potency, µM (doses to about 46 µM), for inactives: at the highest dose activity change, positive = activation, hits mostly activators; further: % of control where 0% means no effect; nearly all actives have a fitted effect of over 60% in size
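16 hr compound incubation (37 °C, 5% CO2) of HEK293T cells carrying luciferase-tagged ELG1; luciferase then measured by ONE-Glo luminescence after 30 min at RT.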
FLuc counter = firefly luciferase modulation, counter-screen for miR-21 project; Potency, µM (highest dose often 57.5 µM), inactives show top-dose activity change, negative = inhibition, most hits filed as inhibitors; 360,000 tested, 6.9% active; purified FLuc, Km substrates, luminescence inhibition; P08659;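 further: plate controls were vehicle for no effect and reference inhibitor for full effect; nearly all actives have a fitted effect of over 55% in size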
Target sequence (P08659 whole entry, looked up): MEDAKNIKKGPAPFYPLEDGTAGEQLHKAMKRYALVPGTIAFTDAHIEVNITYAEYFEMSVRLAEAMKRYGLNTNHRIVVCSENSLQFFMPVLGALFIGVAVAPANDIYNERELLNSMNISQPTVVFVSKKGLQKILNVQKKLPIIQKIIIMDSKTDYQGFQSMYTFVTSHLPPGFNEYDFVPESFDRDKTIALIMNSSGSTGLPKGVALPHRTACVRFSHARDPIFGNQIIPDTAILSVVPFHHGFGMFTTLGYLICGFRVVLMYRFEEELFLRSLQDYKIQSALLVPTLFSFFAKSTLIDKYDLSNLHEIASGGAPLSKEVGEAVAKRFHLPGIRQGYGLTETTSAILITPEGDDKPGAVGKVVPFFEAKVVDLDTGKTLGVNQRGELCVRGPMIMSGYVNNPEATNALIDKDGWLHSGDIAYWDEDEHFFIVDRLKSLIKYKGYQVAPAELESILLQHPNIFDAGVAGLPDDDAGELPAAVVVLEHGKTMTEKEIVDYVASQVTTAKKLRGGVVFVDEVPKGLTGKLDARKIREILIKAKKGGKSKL
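Biochemical qHTS of compounds, final roughly 60 µM downward over six points, against 10 nM purified firefly luciferase using Km concentrations of substrates (10 uM D-luciferin, 10 uM ATP) in Tris acetate pH 7.5 buffer; luminescence output.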
ELG1 DNA repair = blocks ELG1-dependent DNA repair in HEK293T cells; Potency, µM (highest dose often 46.1 µM), without a hit: top-dose activity change, negative = inhibition, most hits filed as inhibitors; 330,000 tested, 2.3% active; AID 504467; HEK293T ELG1-luciferase reporter, luminescence, 16 h; DNA damage induced by 5-fluorouridine; further: on the % scale 0 is the no-effect control and ±100 the full control effect; nearly all actives have a fitted effect of over 55% in size
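Step one: seed 2,000 cells per well. Step two: pin-transfer compound or DMSO alongside 5-fluorouridine. Step three: incubate 16 hr, 37 °C, 5% CO2. Step four: add ONE-Glo, wait 30 min, read luminescence.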
NPC1 prom act = NPC1 promoter activation; Huh7 NPC1 promoter luciferase reporter, 24 h; AID 485313; Potency, µM (top dose mostly 9.22 µM), inactives show top-dose activation, actives largely listed as activators; 320,000 tested, 2.4% active; further: % of control where 0% means no effect; nearly all actives have a fitted effect of over 60% in size
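Quantitative HTS used a cell-based reporter: Huh7 cells stably bearing the NPC1 promoter upstream of luciferase were treated with compounds for 24 h, and promoter activation was read as luminescence.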
SMN2 splice enh = SMN2 splice variant enhancement; HEK293 SMN2-luciferase splicing reporter, luminescence, 30-36 h; Potency, µM (highest dose often 46.1 µM), without a hit: top-dose activity change, positive = activation, hits mostly activators; 210,000 tested, 2.8% active; further: % of control where 0% means no effect; nearly all actives have a fitted effect of over 55% in size
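HEK293 cells carry an SMN2 […]–luciferase reporter in which exon 7 inclusion puts luciferase in frame. Cells were plated 10-12 h before compound addition, then incubated 30-36 h at 37C. ONE-Glo luminescence was read; sodium butyrate at 4.5 mM final served as control.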
Rab9 promoter act = Rab9 promoter activation | Huh7 Rab9 promoter-luciferase reporter, luminescence, 24 h | Potency, µM (doses to about 9.22 µM), inactives show top-dose activation, negative = inhibition, actives largely listed as activators | 320,000 tested, 2.8% active | AID 485297; further: % of control where 0% means no effect; nearly all actives have a fitted effect of over 60% in size
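Luminescence read-out: Huh7 cells stably expressing Rab9-luciferase, treated 24 h with compound at 37 °C, then lysed with luciferase reagent for 10 min at ambient before reading.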
* = called active by the depositor; ? = inconclusive; . = not tested or not shown; ! = not confirmed by another sample; [ ] = another dose, or the depositor's remark. Compounds with a hit are over-represented: about 9.4% of the library has one in this group of screens. The call rests on the fitted dose curve; in most records, active means well fitted curve in the direction sought with a large enough effect; inconclusive means small, poorly fitted or top-dose-only effect, or another doubt; inactive means no such curve, though single readings can be large; an effect the other way counts as inactive or inconclusive. Potency means the concentration at half of the fitted maximal effect.

SMILES	ELG1 genotoxic	FLuc counter	ELG1 DNA repair	NPC1 prom act	SMN2 splice enh	Rab9 promoter act
COc1ccc(NC(=O)c2ccc3c(c2)NC(=O)CS3)cc1S(=O)(=O)Nc1ccc(Br)cc1	-22.6%	-19.2%	11.6µM*	-30.8%	-13.9%	-22.4%
CC(=O)Nc1cccc(NC(=O)c2c(-c3ccccc3)c(-c3ccccc3)nn(C)c2=O)c1	.	-12.7%	.	.	-0.7%	.
O=C(C1=C[C@H](c2ccc3c(c2)OCO3)C[C@H](OCc2ccc(CO)cc2)O1)N1CCN(Cc2ccc3c(c2)OCO3)CC1	-23.0%	-1.8%	16.4µM*	2.5%	.	3.3%
COc1ccc(NC(=O)CSc2nnc(-c3ccc(C)cc3)o2)cc1	.	-0.4%	.	.	.	.
CC(C)Cn1c(=O)c2ccccc2n2c(CCC(=O)NC(C)c3ccccc3)nnc12 (centres undefined)	.	-1.1%	.	.	-12.3%	.
O=C(Nc1cccc(Cl)c1)c1ccncc1	4.0%	-13.2%	8.9%	-3.8%	?	-3.6%
O=C(NCc1ccco1)c1cc2cc(Br)ccc2o1	10.0%	16.9µM*	?	21.7%	.	?
Nc1nn(-c2ccccc2)nc1C(=O)OCc1ccccc1	?	15.1µM*	?	12.9%	29.8%	18.1%
O=C(NCc1cccc(F)c1)C1CCN(c2nn3cc(-c4ccc(F)cc4)nc3s2)CC1	.	-13.9%	.	.	.	.
Cc1cc(C)c2nc(Nc3nc(-c4ccccc4)cc(=O)[nH]3)nc(C)c2c1	4.2%	1.69µM*	?	8.5%	.	1.3%
CCOC(=O)Cc1cc(=O)n2[nH]c(C)cc2n1	3.8%	-0.6%	17.8%	-1.2%	30.8%	-3.3%
O=C(CN(C(=O)CNC(=O)c1ccco1)c1ccc(Cl)c(Cl)c1)NC1CCCCC1	-0.3%	0.0%	-26.0%	6.6%	-15.8%	-0.5%
CCOc1ccc(N/C=C/C(=O)c2ccc(C)cc2)c([N+](=O)[O-])c1	?	1.35µM*	?	1.41µM*	?	?
COc1ccc(-c2cc(-c3ccc(OC)cc3)[nH]n2)cc1	?	8.49µM*	?	2.82µM*	9.6%	?
O=C(CSc1n[nH]c(-c2ccccn2)n1)Nc1ccc(F)cc1	-15.0%	0.2%	?	-22.3%	.	-21.4%
Cc1ccc(S(=O)(=O)N2CCOCC2)cc1NC(=O)COc1ccccc1Cc1ccccc1	-4.8%	.	8.2µM*	.	.	.
Cc1noc(C)c1CSc1nc2sc3c(c2c(=O)n1C)CCCC3	-0.4%	0.0%	23.1µM*	-3.4%	-4.6%	-11.2%
COc1cccc(NC(=O)c2sc3nc4n(c(=O)c3c2C)CCC4)c1	?	19µM*!	?	?	.	3.98µM*
Oc1ccccc1CNc1ccc2c(c1)OCCO2	?	12µM*	?	14.4%	.	3.55µM*
Cc1cc(C(=O)COC(=O)CNC(=O)c2ccco2)c(C)n1Cc1ccco1	0.2%	?	?	2.0%	17.4%	-5.1%
CCCC(=O)N(c1ccc2oc3c(c2c1)CCCC3)S(=O)(=O)c1cc(C)ccc1C	.	3.3%	.	.	-0.8%	.
CC(=O)OCc1ccc2c(c1)OCO2	.	.	.	.	-11.4%	.
CNC(=O)c1c(NC(=O)c2cc(=O)c3cc(C)c(C)cc3o2)sc2c1CCCC2	.	0.5%	.	.	-3.4%	.
Cc1cccc2cc(/C=N/Nc3ccc(C(=O)O)cc3)c(Cl)nc12	5.17µM*	0.675µM*	?	0.398µM*	.	0.398µM*
COc1cccc(NC(=O)Cn2c(=O)n(-c3cccc(OC)c3)c(=O)c3sc4ccccc4c32)c1	.	-4.8%	.	.	6.0%	.
COc1ccc(S(=O)(=O)N2CCC(N3CCN(Cc4ccccc4)C(=O)C3=O)CC2)cc1	.	0.6%	.	.	.	.
CC(C)C(NC(=O)C1CCCCC1)C(=O)Nc1ccc2c(c1)OCCO2 (centres undefined)	?	6.01µM*	?	1.12µM*	36.0%	2µM*
COc1ccc(Nc2ncnc3sc(-c4ccccc4)cc23)cc1OC	-0.3%	12µM*	?	1.0%	-6.0%	-0.4%

Screening data deposited in PubChem by National Center for Advancing Translational Sciences (NCATS).
